Test results from the supplement of paper PMC6555819.

How the values were obtained:
Experiment in all cases: PBM binding z-score (relative to random genomic background probes); higher = stronger binding; sequences stand for … in GC…GCGATTGACAGCGTAGAATGAAGG
[1] = system: RARb homodimer (NR concentration 270 nM)
In short: (§1)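 The probes on custom Agilent 4×180K protein-binding microarrays were double-stranded, with 34-nt variable regions bearing direct-repeat seeds, single-nucleotide variants, half-site ablations and random human genomic background sequences. Incubation lasted 1 h with ligand-free nuclear receptor dimers in PBS pH 7.4, 2% milk, 0.02% Triton X-100, 1 mM DTT, 0.2 mg/mL BSA and 0.4 mg/ml salmon testes DNA. Antibodies against each partner (one per run) detected bound dimers, and fluorescence scans were regression-normalized. Binding z-scores take the random background probes as reference.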

[2] = system: RARg:RXRa (NR concentration 270 nM, RXRa partner concentration 90 nM)
In short: as §1

[3] = system: RARg homodimer (NR concentration 270 nM)
In short: as §1

[4] = system: RXRa DBDmut IVT, anti-RXR (DBD mutation: RXRa K156A/R161A, NR concentration 90 nM)
In short: as §1

[5] = system: RXRa homodimer (NR concentration 180 nM)
In short: as §1

[6] = system: THRa:RXRa (NR concentration 90 nM, RXRa partner concentration 90 nM)
In short: as §1

[7] = system: THRa homodimer (NR concentration 90 nM)
In short: as §1

[8] = system: VDR homodimer (NR concentration 270 nM)
In short: as §1

Sequence: ATATGTAGGTTACATCCGGGTCATTCGGGCTATG
- PBM binding z-score [1]: 2.99
- PBM binding z-score [2]: 3.7
- PBM binding z-score [3]: 2.26
- PBM binding z-score [4]: 1.22
- PBM binding z-score [5]: 3.01
- PBM binding z-score [6]: 3.69
- PBM binding z-score [7]: 2.36
- PBM binding z-score [8]: 3.19

Sequence: CCTACTGGGCCGAAAAGGTCATTGATGCCGATAA
- PBM binding z-score [1]: 4.31
- PBM binding z-score [2]: 4.56
- PBM binding z-score [3]: 3.89
- PBM binding z-score [4]: 0.386
- PBM binding z-score [5]: 4.95
- PBM binding z-score [6]: 3
- PBM binding z-score [7]: 0.639
- PBM binding z-score [8]: 2.13

Sequence: CCTACTAGGCCATCAGGTCATTGATATCAACGTT
- PBM binding z-score [1]: 3.07
- PBM binding z-score [2]: 2.45
- PBM binding z-score [3]: 2.56
- PBM binding z-score [4]: 1.43
- PBM binding z-score [5]: 1.71
- PBM binding z-score [6]: 3.32
- PBM binding z-score [7]: 3.28
- PBM binding z-score [8]: 2.51

Sequence: TGTCAAAGTTCAAAAGTAACGTAAGTATCCACAC
- PBM binding z-score [1]: 3.09
- PBM binding z-score [2]: 5.13
- PBM binding z-score [3]: 5.21
- PBM binding z-score [4]: 4.25
- PBM binding z-score [5]: 4.57
- PBM binding z-score [6]: 1.86
- PBM binding z-score [7]: -0.26
- PBM binding z-score [8]: 3.51

Sequence: ATATCTAGGTAACAAGTTCAGTGAAAGAGAGGAC
- PBM binding z-score [1]: 1.93
- PBM binding z-score [2]: 1.25
- PBM binding z-score [3]: 1.51
- PBM binding z-score [4]: 1.36
- PBM binding z-score [5]: 1.03
- PBM binding z-score [6]: 1.49
- PBM binding z-score [7]: 0.951
- PBM binding z-score [8]: 2.85

Sequence: CCTACCAGGCCAGGGTCACTCAAGCATTTCGCTT
- PBM binding z-score [1]: 2.84
- PBM binding z-score [2]: 3.13
- PBM binding z-score [3]: 2.44
- PBM binding z-score [4]: -0.231
- PBM binding z-score [5]: 3.18
- PBM binding z-score [6]: 2.98
- PBM binding z-score [7]: 1.56
- PBM binding z-score [8]: 1.29

Sequence: CCTAGCAGGCCCGGGTCACTCAAGCATTTCGCTT
- PBM binding z-score [1]: 2.02
- PBM binding z-score [2]: 1.96
- PBM binding z-score [3]: 1.46
- PBM binding z-score [4]: -0.519
- PBM binding z-score [5]: 2.43
- PBM binding z-score [6]: 2.71
- PBM binding z-score [7]: 1.3
- PBM binding z-score [8]: 0.294

Sequence: GCTAGCAGGCCATTTGGGTCACTAAATGACGGGC
- PBM binding z-score [1]: 1.76
- PBM binding z-score [2]: 0.89
- PBM binding z-score [3]: 1.18
- PBM binding z-score [4]: -0.318
- PBM binding z-score [5]: 0.776
- PBM binding z-score [6]: 1.68
- PBM binding z-score [7]: 0.196
- PBM binding z-score [8]: 0.0959

Sequence: ATCTCTAGGTGAAGATAGTTCAGTGAATGCAAAT
- PBM binding z-score [1]: 1.19
- PBM binding z-score [2]: 1.16
- PBM binding z-score [3]: 1.27
- PBM binding z-score [4]: -0.299
- PBM binding z-score [5]: 0.687
- PBM binding z-score [6]: 1.24
- PBM binding z-score [7]: 0.00291
- PBM binding z-score [8]: 0.334

Sequence: CAAACTAGGTCACGAAAGGTCAAGGTCGAATGAC
- PBM binding z-score [1]: 6.07
- PBM binding z-score [2]: 7.93
- PBM binding z-score [3]: 8.86
- PBM binding z-score [4]: 2.21
- PBM binding z-score [5]: 8
- PBM binding z-score [6]: 5.14
- PBM binding z-score [7]: 3.71
- PBM binding z-score [8]: 4.2

Sequence: TCTTGTAGCTCAAAGGTTAAGAAAGCCGAAGCCT
- PBM binding z-score [1]: 1.26
- PBM binding z-score [2]: 1.16
- PBM binding z-score [3]: 0.435
- PBM binding z-score [4]: 0.364
- PBM binding z-score [5]: 1.82
- PBM binding z-score [6]: 1.05
- PBM binding z-score [7]: -0.771
- PBM binding z-score [8]: -0.151

Sequence: CGTCCAAGGTTATAGGAGGTCAGTGAAGACAGAT
- PBM binding z-score [1]: 3.79
- PBM binding z-score [2]: 3.62
- PBM binding z-score [3]: 3.5
- PBM binding z-score [4]: 1.48
- PBM binding z-score [5]: 2.87
- PBM binding z-score [6]: 4.89
- PBM binding z-score [7]: 1.69
- PBM binding z-score [8]: 2.1

Sequence: GCTTACGGGTCAGAGGTTATAGCATGAATAGAAT
- PBM binding z-score [1]: 2.66
- PBM binding z-score [2]: 4.85
- PBM binding z-score [3]: 3.51
- PBM binding z-score [4]: 1.24
- PBM binding z-score [5]: 6.16
- PBM binding z-score [6]: 2.66
- PBM binding z-score [7]: -0.0589
- PBM binding z-score [8]: 0.979

Sequence: CGAACTAGGTCATCCAGGACAGTAAATACATTGA
- PBM binding z-score [1]: 2.98
- PBM binding z-score [2]: 4.05
- PBM binding z-score [3]: 4.72
- PBM binding z-score [4]: 2.51
- PBM binding z-score [5]: 2.89
- PBM binding z-score [6]: 3.58
- PBM binding z-score [7]: 2.2
- PBM binding z-score [8]: 2.45

Sequence: AGAACGAGGGCAACGAGTTGATAGCACGGGTGGC
- PBM binding z-score [1]: 0.919
- PBM binding z-score [2]: 1.41
- PBM binding z-score [3]: 1.74
- PBM binding z-score [4]: 1.76
- PBM binding z-score [5]: 0.952
- PBM binding z-score [6]: 0.99
- PBM binding z-score [7]: -0.357
- PBM binding z-score [8]: 2.5

Sequence: GCTGCTAGGTCAGATTGGTCAGCTAACGGGTACG
- PBM binding z-score [1]: 2.58
- PBM binding z-score [2]: 2.22
- PBM binding z-score [3]: 3.18
- PBM binding z-score [4]: 0.569
- PBM binding z-score [5]: 1.11
- PBM binding z-score [6]: 1.73
- PBM binding z-score [7]: 0.354
- PBM binding z-score [8]: 0.117

Sequence: AAAACGAGGGCAATGAGTTGATAGCACGGGTGGC
- PBM binding z-score [1]: 1.2
- PBM binding z-score [2]: 1.23
- PBM binding z-score [3]: 1.6
- PBM binding z-score [4]: 2.07
- PBM binding z-score [5]: 1.13
- PBM binding z-score [6]: 1.31
- PBM binding z-score [7]: -0.257
- PBM binding z-score [8]: 3.26

Sequence: CGAACTAAGTCAAGGACAGTGAATCTCCGCACGC
- PBM binding z-score [1]: 0.164
- PBM binding z-score [2]: 0.0358
- PBM binding z-score [3]: 0.274
- PBM binding z-score [4]: 0.417
- PBM binding z-score [5]: -0.164
- PBM binding z-score [6]: 1.45
- PBM binding z-score [7]: 1.12
- PBM binding z-score [8]: -0.0534

Sequence: ACTATTAGTTGAGACGAGGGCAAACGATAGGTTG
- PBM binding z-score [1]: 0.968
- PBM binding z-score [2]: 0.74
- PBM binding z-score [3]: 0.778
- PBM binding z-score [4]: 0.626
- PBM binding z-score [5]: 0.323
- PBM binding z-score [6]: 2.42
- PBM binding z-score [7]: 0.104
- PBM binding z-score [8]: 1.39

Sequence: TCTTGTAGATCAATAGAGCTTAAGAAAGTGCGCT
- PBM binding z-score [1]: -1.12
- PBM binding z-score [2]: -0.405
- PBM binding z-score [3]: -0.425
- PBM binding z-score [4]: -0.034
- PBM binding z-score [5]: -0.343
- PBM binding z-score [6]: -0.676
- PBM binding z-score [7]: -1.11
- PBM binding z-score [8]: -0.773

Sequence: GTACCATGGTGAATAGGTCGTTGATGAGTAGGCG
- PBM binding z-score [1]: 0.603
- PBM binding z-score [2]: 0.323
- PBM binding z-score [3]: 0.274
- PBM binding z-score [4]: -0.264
- PBM binding z-score [5]: 0.592
- PBM binding z-score [6]: 0.133
- PBM binding z-score [7]: -0.299
- PBM binding z-score [8]: 0.21

Sequence: CCTATTGGGCCAAAGGTCATTGATTCCAATGCTC
- PBM binding z-score [1]: 4.43
- PBM binding z-score [2]: 5.85
- PBM binding z-score [3]: 4.73
- PBM binding z-score [4]: 1.62
- PBM binding z-score [5]: 6.7
- PBM binding z-score [6]: 3.29
- PBM binding z-score [7]: 0.647
- PBM binding z-score [8]: 2.85

Sequence: ACAGACAGGTGAGTGAAGGTAACTCGGCTGGACG
- PBM binding z-score [1]: 0.0831
- PBM binding z-score [2]: 0.0852
- PBM binding z-score [3]: 0.044
- PBM binding z-score [4]: -0.351
- PBM binding z-score [5]: 0.256
- PBM binding z-score [6]: 1.38
- PBM binding z-score [7]: -0.708
- PBM binding z-score [8]: -0.648

Sequence: ACTCACGGGTCAACGAGGTTATAGCACGCGTATA
- PBM binding z-score [1]: 3.5
- PBM binding z-score [2]: 5.72
- PBM binding z-score [3]: 4.98
- PBM binding z-score [4]: 2.83
- PBM binding z-score [5]: 6.42
- PBM binding z-score [6]: 4.03
- PBM binding z-score [7]: 1.03
- PBM binding z-score [8]: 4.51

Sequence: CGTCCCAGGTCATAGGAGGTCAGTGAAGACAGAT
- PBM binding z-score [1]: 4.84
- PBM binding z-score [2]: 5.47
- PBM binding z-score [3]: 5.84
- PBM binding z-score [4]: 2.74
- PBM binding z-score [5]: 4.75
- PBM binding z-score [6]: 4.89
- PBM binding z-score [7]: 3.13
- PBM binding z-score [8]: 3.59

Sequence: ATCTCTAGGTAACAAGTTAAGTGAAAGAGAGGAC
- PBM binding z-score [1]: 0.585
- PBM binding z-score [2]: 0.726
- PBM binding z-score [3]: 0.704
- PBM binding z-score [4]: -0.00477
- PBM binding z-score [5]: 0.663
- PBM binding z-score [6]: 1.29
- PBM binding z-score [7]: 0.846
- PBM binding z-score [8]: 0.307

Sequence: GCTAGTTGGTCAGTAAAAGCTCACACACCGGTCG
- PBM binding z-score [1]: 0.375
- PBM binding z-score [2]: -0.0691
- PBM binding z-score [3]: 0.0188
- PBM binding z-score [4]: 0.421
- PBM binding z-score [5]: -0.0351
- PBM binding z-score [6]: -0.374
- PBM binding z-score [7]: -0.166
- PBM binding z-score [8]: -0.217

Sequence: CGTCCAAGGTCAATGCTAGGTCGGTGAAAGCATT
- PBM binding z-score [1]: 4.24
- PBM binding z-score [2]: 6.11
- PBM binding z-score [3]: 6.15
- PBM binding z-score [4]: 3.31
- PBM binding z-score [5]: 4.83
- PBM binding z-score [6]: 3.79
- PBM binding z-score [7]: 1.98
- PBM binding z-score [8]: 2.04
